Source: PubChem BioAssay (NCI)
Compounds without any hit were thinned out: in the full panel of roughly 79,000, 15% have a hit. A number with no mark means an inactive call. Calls of active or inactive are those of the source. Cut-off read from the data, not from the text of the source: active = growth inhibition above about 70%; inactive = the rest.

Experiments:
[1] = NCI Yeast Anticancer Drug Screen. Data for the rad50 strain (AID 155);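 note: 0% = growth of vehicle-only cultures of the same strain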; details: S. cerevisiae rad50 strain growth inhibition, stronger effect = higher value
In short: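 Vehicle-treated cultures provide the reference for the growth inhibition reported for compound-exposed, repair-deficient yeast.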

[2] = NCI Yeast Anticancer Drug Screen. Data for the mec2-1 strain (AID 157); details: S. cerevisiae mec2-1 strain, stronger effect = higher value
In short: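 Mutant yeast (mec2-1) grown with compound; growth inhibition relative to vehicle control reported.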

[3] = NCI Yeast Anticancer Drug Screen. Data for the sgs1 mgt1 strain (AID 161);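 note: 0% = growth of cultures given vehicle only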; details: S. cerevisiae sgs1 mgt1 strain, stronger effect = higher value
In short: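 Percent growth inhibition was derived by comparing compound-exposed mutant yeast with vehicle-exposed cultures. The strain carries alterations in DNA damage repair.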

[4] = NCI Yeast Anticancer Drug Screen. Data for the cln2 rad14 strain (AID 165);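 note: 0% = growth equal to vehicle treated cultures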; details: S. cerevisiae cln2 rad14 strain, stronger effect = higher value
In short: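 Readout is yeast growth inhibition versus vehicle-treated controls, using a strain with cln2 and rad14 alterations exposed to compound.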

[5] = NCI Yeast Anticancer Drug Screen. Data for the bub3 strain (AID 167); details: S. cerevisiae bub3 mutant strain, stronger effect = higher value
In short: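 Mutant yeast screening strain plus compound; vehicle-treated cultures serve as the 0% inhibition reference.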

[6] = NCI Yeast Anticancer Drug Screen. Data for the mlh1 rad18 strain (AID 175); details: S. cerevisiae mlh1 rad18 strain growth inhibition, stronger effect = higher value
In short: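 Genetically defined yeast (DNA repair-deficient) exposed to compounds; growth inhibition determined relative to vehicle.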

[7] = at 5.0 µM (retest, dose inferred, filed as 0.5)
[8] = at 50.0 µM (retest, dose inferred, filed as 5.0)

Row | SMILES | growth inhibition [1, 7] | growth inhibition [1, 8] | growth inhibition ([1]; at 50.0 µM) | growth inhibition [2, 7] | growth inhibition [2, 8] | growth inhibition ([2]; at 50.0 µM) | growth inhibition [3, 7] | growth inhibition [3, 8] | growth inhibition ([3]; at 50.0 µM) | growth inhibition [4, 7] [%] | growth inhibition [4, 8] | growth inhibition ([4]; at 50.0 µM) | growth inhibition [5, 7] | growth inhibition [5, 8] | growth inhibition ([5]; at 50.0 µM) | growth inhibition [6, 7] | growth inhibition [6, 8] | growth inhibition ([6]; at 50.0 µM)
1 | O=[N+]([O-])/C(Cl)=C(\Nc1ccccc1)C(Cl)=C(Cl)Cl | 55% | 99% (active) | 88.2% (active) | 82% (active) | 99% (active) | 92.2% (active) | 73% (active) | 99% (active) | 88.8% (active) | 64 | 99% (active) | 90.9% (active) | 76% (active) | 99% (active) | 90.4% (active) | 83% (active) | 99% (active) | 85.1% (active)
2 | C(=N\NC1=NCCN1)/c1cccc2cc3ccncc3nc12 | 8% | 66% | 86.5% (active) | 7% | 60% | 91% (active) | -4% | 63% | 83.8% (active) | -6 | 53% | 88% (active) | -12% | 27% | 87.7% (active) | -9% | 53% | 82.5% (active)
3 | CN1COc2c(Cl)cc(Cl)cc2C1 | -3% | 85% (active) | 76.2% (active) | -2% | 45% | 57.2% | 0% | 91% (active) | -5.15% | -3 | 46% | -4% | -4% | 75% (active) | 45.5% | -1% | 86% (active) | 42.5%
4 | O=[N+]([O-])c1ccc2c(c1)/C(=N/O)c1ccccc1-2 | 21% | 49% | 88.3% (active) | 0% | 7% | 28.4% | 4% | 20% | 70% | -10 | 4% | 46.2% | 8% | 29% | 18.8% | 19% | 38% | 81% (active)
5 | COC1=CC(=O)c2c(O)c3c(c(O)c2C1=O)C=C(C)OC3O (configuration not stated) | -3% | 34% | 85.5% (active) | -2% | 31% | 88% (active) | -27% | 22% | 89% (active) | 7 | 20% | 47.1% | -4% | 44% | 85.8% (active) | -9% | 52% | 89.3% (active)
6 | C[n+]1c2ccccc2cc2[nH]c3ccccc3c21 | 84% (active) | 93% (active) | 74% (active) | 86% (active) | 96% (active) | 78.6% (active) | 89% (active) | 98% (active) | 79.7% (active) | 63 | 75% (active) | 64.8% | 84% (active) | 84% (active) | 72.7% (active) | 90% (active) | 97% (active) | 77.3% (active)
7 | O=c1[nH]c2c([N+](=O)[O-])cc(Cl)cc2nc1/C=C(\O)c1ccccn1 | 8% | 61% | 51.8% | -1% | 26% | 5.8% | 7% | 41% | 49.2% | 4 | 52% | 37% | 14% | 27% | 12.1% | 11% | 46% | 79.2% (active)
8 | CN(C)C(=S)/N=c1\ssc(=S)n1Cc1ccco1 | 22% | -7% | 1.55% | 0% | -8% | -3.4% | -15% | -9% | -15.8% | -7 | -11% | 0.45% | 2% | -5% | 47.3% | -2% | -9% | -4.25%
9 | Cc1ccc(N=Nc2ncccc2O)cc1C | -157% | 95% (active) | 98.8% (active) | -49% | 95% (active) | 98.2% (active) | -67% | 95% (active) | 98.4% (active) | -64 | 93% (active) | 87.4% (active) | -85% | 96% (active) | 97.7% (active) | -121% | 95% (active) | 98.2% (active)
